In PubChem BioAssay (Tox21):
Inconclusive results are not listed. Unmarked numbers belong to inactive results. Active and inactive are the calls of the source. The call rests on the fitted dose curve; in most records, active means well fitted cell-killing curve with a large enough effect in the repeat runs; inconclusive means weak or mixed curves, or effect the other way; inactive means flat fitted curve, though single readings scatter.

experiment: cAMP Responsive Elements (CRE) small molecule antagonists, cell-based qHTS assay: qHTS cell viability counter screen (AID 2060913); conditions: CRE-bla HEK293T viability, CellTiter-Glo luminescence, 5 h; series mostly up to 92.4 µM; viability change, negative = cytotoxic: at the top concentration; further: nearly all actives have a fitted effect of over 40% in size
Excerpt: U.S. Tox21 Program National Center for Advancing Translational Sciences [NCATS] Division of Preclinical Innovation [DPI] U.S. Environmental Protection Agency [EPA] National Institutes of Environmental Health Sciences [NIEHS] National Toxicology Program [NTP] U.S. Food and Drug Administration [FDA] Tox21 Assay Overview: CREB (cyclic-AMP Responsive Element Binding Protein) is a cellular transcription factor. It binds to certain DNA sequences called cAMP Responsive Elements (CRE) and regulates the transcription of the genes. […] This cell line can be used to find agonists/antagonists of the cyclic AMP signaling pathway. The activation of the report gene under culture conditions can be detected by fluorescence intensity. This cell line has been used to screen the Tox21 10K compound library to identify agonists that induce oxidative stress. The cytotoxicity of the Tox21 compound library against the CRE-bla cell line was tested in parallel by measuring the cell viability using CellTiter-Glo assay (Promega, Madison, WI) in the same wells.
Tox21 Assay Protocol Summary: CRE-bla Hek 293T cells were suspended in assay medium (DMEM containing 10% dialyzed FBS, 0.1 mM NEAA, 1 mM sodium pyruvate and 25 mM HEPES) and dispensed at 2,000 cells/4 uL /well into 1536-well black wall/clear bottom plates using a Multidrop Combi (ThermoFisher Scientific, Waltham, MA) dispenser. After the assay plates were incubated at 37 C/5% CO2 for 18 hrs, 23 nL of compounds dissolved in DMSO, positive controls or DMSO only was transferred to the assay plate by a pintool workstation (Kalypsys, San Diego, CA), followed by addition of 1 uL of 1.25uM NKH477 (0.25 uM as final concentration) in assay medium using a Flying Reagent Dispenser (Aurora Discovery, San Diego, CA). The plates were incubated at 37 C and 5% CO2 for 3 hrs. Then 1 uL of LiveBLAzer B/G FRET substrate (Invitrogen, Carlsbad, CA) was added to each well using Bioraptr Flying Reagent Dispenser (FRD, Aurora Discovery, San Diego, CA). The plates were incubated at room temperature for 2 h, then fluorescence intensities were measured using an Envision plate reader (PerkinElmer, Shelton, CT) at Excitation 405nm, Emission 460nm and 530nm. The % activity was determined from the ratio of 460nm/530nm. For cell viability readout that measures cytotoxicity, 4 uL /well of CellTiter-Glo reagent was added into the assay plates using Bioraptr FRD. After 30 min incubation at room temperature, the luminescence intensity in the assay plates was measured using a ViewLux (PerkinElmer, Shelton, CT) plate reader.
On the % scale 0 is the no-effect control and ±100 the full control effect; potency means the concentration at half of the fitted maximal effect.

| Compound | Potency | viability change, negative = cytotoxic |
| --- | --- | --- |
| O=c1[nH]cnc2c1ncn2[C@H]1CC[C@@H](CO)O1 | inactive |  |
| Cc1c(C(=O)c2c[nH]n(C)c2=O)ccc(S(C)(=O)=O)c1C1=NOCC1 |  | -0.63% [at 42.5 µM] |
| CC[C@H](NC(=O)c1cc(F)ccc1NS(=O)(=O)c1cccc2cccnc12)c1ccccc1 |  | -1.5% |
| CC(C)(C)c1cc(Cc2cc(C(C)(C)C)c(O)c(C(C)(C)C)c2)cc(C(C)(C)C)c1O | inactive |  |
| CCc1cccc(CC)c1NC(=O)CN(CC(=O)O)CC(=O)O |  | 0.58% [at 42.5 µM] |
| C[C@H]1c2cccc(O)c2C(O)=C2C(=O)[C@]3(O)C(O)=C(C(N)=O)C(=O)[C@@H](N(C)C)[C@@H]3[C@@H](O)[C@@H]21 |  | 6.1% [at 42.5 µM] |
| CC(=O)Nc1cccc(C)c1 |  | -5.44% |
| Cc1ccc(=O)n(-c2ccccc2)c1 |  | 10.1% [at 42.5 µM] |
| C=CCOCC(O)CS(=O)(=O)O (stereo not given) |  | -1.06% |
| CN1N=C(C(N)=O)CCC1=O |  | 2.76% [at 42.5 µM] |
| CS(=O)(=O)c1ccc([C@@H](O)[C@@H](CO)NC(=O)C(Cl)Cl)cc1 | inactive |  |
| C[C@@H]1CCN(C(=O)[C@H](CCCN=C(N)N)NS(=O)(=O)c2cccc3c2NC[C@H](C)C3)[C@@H](C(=O)O)C1 |  | 7.95% [at 42.5 µM] |
| N=C1N=C(N)c2ccccc21 |  | 9.57% |
| CC[C@H]1O[C@]2(CC[C@@H]1C)C[C@@H]1C[C@@H](C/C=C(\C)C[C@@H](C)/C=C/C=C3\CO[C@@H]4[C@H](O)C(C)=C[C@@H](C(=O)O1)[C@]34O)O2 | 30.4 µM (active) |  |
| OCC(O)c1ccccc1 (stereo not given) |  | -3.2% |
| N#CCc1ccccc1[N+](=O)[O-] |  | 0.567% |
| CCCCCC=O | inactive |  |
| OCCOCCN1CCN(C2=Nc3ccccc3Sc3ccccc32)CC1 | inactive |  |
| CC(Oc1c(Cl)cccc1Cl)C1=NCCN1 (stereo not given) |  | 0.0926% [at 42.5 µM] |
| CC(C)(COC(=O)c1ccccc1)COC(=O)c1ccccc1 |  | 7.43% |

| Compound | Potency | viability change, negative = cytotoxic |
| --- | --- | --- |
| CC(C)C(=O)c1c(C(C)C)nn2ccccc12 |  | -0.393% [at 42.5 µM] |
| C1=C\CC/C=C\CC/C=C\CC/1 |  | -3.69% |
| Cn1c(=O)c2[nH]cnc2n(C)c1=O | inactive |  |
| COc1cc(/C=C/c2ccccc2)oc(=O)c1 |  | 2.98% |
| CC(C)CCCC(C)N (stereo not given) |  | 0.385% [at 42.5 µM] |
| O=Cc1ccccc1S(=O)(=O)O |  | 1.13% |
| Nc1ccc(S(=O)(=O)Nc2nccs2)cc1 | inactive |  |
| c1coc(Cn2cccc2)c1 |  | 18% |
| Cc1oc2c(NC(=O)c3c(Cl)cccc3Cl)cccc2c1C(C)(C)O |  | -5.8% |
| COCCCN | inactive |  |
| NS(=O)(=O)c1ccc(N2CCCCS2(=O)=O)cc1 |  | -0.059% [at 42.5 µM] |
| COC(C)(C)CC(C)=O |  | -2.66% |
| COc1cc2c(c(OC)c1OC)-c1ccc(OC)c(=O)cc1[C@@H](NC(C)=O)CC2 | inactive |  |
| Cc1cccc2c1cc1ccc3cccc4ccc2c1c34 |  | -0.428% |
| Cc1ccccc1S(=O)(=O)O |  | 9.27% |
| O=C(O)c1nc(Cl)c(Cl)c(Cl)c1Cl |  | 12.1% |
| C=C(C)C1CC=C(C)C(O)C1 (stereo not given) |  | -1.61% |
| O=c1[nH]nc(-c2ccc([N+](=O)[O-])o2)o1 |  | -0.124% |
| C=C(C)C(=O)OCCOc1ccccc1 |  | 2.98% |
| Cc1nc(-c2ccccn2)ncc1C(=O)Nn1cc(C)c2cc(F)ccc21 |  | -8.68% |
